Results filed as inconclusive are left out. Activity calls are given as the source filed them. Rule for the calls: active = hit-call score of the fitted dose curve at least 0.9, where 1 is the maximum; inconclusive = response in the unintended direction; inactive = score below 0.9.
What was measured:
[1] = target: Glycogen synthase kinase-3 beta (Homo sapiens) (UniProt P49841); experiment: NVS_ENZ_hGSK3b: NovaScreen (NVS) Enzymatic Assay for human Glycogen Synthase Kinase-3 beta (GSK3b) (AID 2283165)
Summary of the method: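 Recombinant enzyme with specific fluorescent substrate, 1 h, product separated by electrophoretic mobility shift. Primary duplicate screen at 25 uM; actives (e.g. 30% inhibition) followed in singleton concentration-response to 50 uM. Signal loss fitted versus DMSO.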

[2] = target: human c-Jun N-terminal Kinases (JNK2), MAPK9 (gene 5601) (UniProt P45984); experiment: NVS_ENZ_hJNK2: NovaScreen (NVS) Enzymatic Assay for human c-Jun N-terminal Kinases (JNK2) (AID 2283171)
Summary of the method: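 Chemicals first tested in duplicate at 25 uM, then in singleton concentration series up to 50 uM, against extracted JNK2 enzyme. Activity loss read by fluorescence with mobility-shift separation 1 h post-dose; DMSO baseline.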

[3] = target: Mitogen-activated protein kinase 3 (Homo sapiens) (UniProt P27361); experiment: NVS_ENZ_hMAPK3: NovaScreen (NVS) Enzymatic Assay for human Mitogen-Activated Protein Kinase 3 (MAPK 3) (AID 2283177)
Summary of the method: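 Chemicals were first tested in duplicate at 25 uM, with hits re-run as concentration series (max 50 uM). Recombinant enzyme activity, measured 1 h post-dose in a cell-free format, was read by fluorescence/mobility shift relative to DMSO.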

[4] = target: human Mitogen- and Stress-activated Protein Kinase-1 (Msk1), RPS6KA5 (gene 9252) (UniProt O75582); experiment: NVS_ENZ_hMsk1: NovaScreen (NVS) Enzymatic Assay for human Mitogen- and Stress-activated Protein Kinase-1 (Msk1) (AID 2283187)
Summary of the method: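 Chemicals first run in duplicate at 25 uM, with actives followed up in singleton concentration series to 50 uM maximum. Enzyme activity came from substrate/product mobility-shift separation with fluorescence detection after 1 h incubation of the recombinant protein.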

[5] = target: human Phosphodiesterase 4A1 (PDE4A1), PDE4A (gene 5141) (UniProt P27815); experiment: NVS_ENZ_hPDE4A1: NovaScreen (NVS) Enzymatic Assay for human Phosphodiesterase 4A1 (PDE4A1) (AID 2283191)
Summary of the method: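 Fluorescent substrate turnover by recombinant PDE4A1 read after 1 h by mobility-shift separation. Primary duplicate screen at 25 uM; hits retested in concentration series with a 50 uM maximum, relative to DMSO.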

[6] = target: cAMP-dependent protein kinase catalytic subunit alpha (Homo sapiens) (UniProt P17612); experiment: NVS_ENZ_hPKA: NovaScreen (NVS) Enzymatic Assay for human Protein Kinase A (PKA) (AID 2283192)
Summary of the method: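 Cell-free kinase activity read by fluorescence after mobility-shift separation of substrate and product, 1 h post-dosing. Single-concentration duplicate screen (25 uM) preceded singleton concentration series (top 50 uM); loss of signal versus DMSO.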

[7] = target: human Phosphoinositide 3-kinase alpha (PI3Ka), PIK3CA (gene 5290) (UniProt P42336); experiment: NVS_ENZ_hPI3Ka: NovaScreen (NVS) Enzymatic Assay for human Phosphoinositide 3-kinase alpha (PI3Ka) (AID 2283196)
Summary of the method: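 Recombinant human PI3Kα with fluorescent substrate, 1 h, product separated by electrophoretic mobility shift; 25 uM duplicate screen, hits (e.g., 30% inhibition) retested singly up to 50 uM; loss of signal vs DMSO.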

[8] = target: human MAP Kinase-Activated Protein Kinase 2 (MAPKAPK2), MAPKAPK2 (gene 9261) (UniProt P49137); experiment: NVS_ENZ_hMAPKAPK2: NovaScreen (NVS) Enzymatic Assay for human MAP Kinase-Activated Protein Kinase 2 (MAPKAPK2) (AID 2283178)
Summary of the method: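 Chemicals screened in duplicate at 25 uM, then to 50 uM top concentration in concentration-response, against recombinant human MAPKAPK2; substrate conversion read 1 hr post-dosing by fluorescence after electrophoretic mobility-shift separation, loss-of-signal relative to DMSO.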

[9] = target: human Phosphodiesterase 5 (PDE5), PDE5A (gene 8654) (UniProt O76074); experiment: NVS_ENZ_hPDE5: NovaScreen (NVS) Enzymatic Assay for human Phosphodiesterase 5 (PDE5) (AID 2283194)
Summary of the method: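 Screening began in duplicate at 25 uM, with actives taken into concentration-response. Enzyme activity of recombinant PDE5 toward its substrate was measured at 1 h by fluorescence mobility-shift detection, relative to DMSO controls.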

[10] = target: human Phosphodiesterase 10 (PDE10), PDE10A (gene 10846) (UniProt Q9Y233); experiment: NVS_ENZ_hPDE10: NovaScreen (NVS) Enzymatic Assay for human Phosphodiesterase 10 (PDE10) (AID 2283195)
Summary of the method: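 Biochemical single-readout PDE10A assay, cell-free, extracted protein. Compounds first screened at 25 uM in duplicate, hits then titrated to 50 uM max. Activity measured after 1 h; loss-of-signal fitted against DMSO negative control.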

[11] = target: Histone deacetylase 3 (Homo sapiens) (UniProt O15379); experiment: NVS_ENZ_hHDAC3: NovaScreen (NVS) Enzymatic Assay for human Histone Deacetylase 3 (HDAC3) (AID 2283163)
Summary of the method: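 Cell-free enzyme format: loss of fluorescent product after mobility-shift separation, 1 h incubation, recombinant human HDAC3. Single 25 uM duplicate screen first, then concentration series to a 50 uM top for hits; DMSO as baseline.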

[12] = target: human Protein Phosphatase, Mg2+/Mn2+ Dependent 1A (PPM1A), PPM1A (gene 5494) (UniProt P35813); experiment: NVS_ENZ_hPPM1A: NovaScreen (NVS) Enzymatic Assay for human Protein Phosphatase, Mg2+/Mn2+ Dependent 1A (PPM1A) (AID 2283198)
Summary of the method: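 Primary screen in duplicate at 25 uM, with actives then titrated to a maximum of 50 uM. Recombinant PPM1A dephosphorylation of fluorescent substrate measured at 1 h, with substrate and product separated by mobility shift; inhibition fitted against DMSO.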

[13] = target: human Matrix Metalloproteinase-9 (MMP9), MMP9 (gene 4318) (UniProt P14780); experiment: NVS_ENZ_hMMP9: NovaScreen (NVS) Enzymatic Assay for human Matrix Metalloproteinase-9 (MMP9) (AID 2283190);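 note: cell-free recombinant MMP9 protease activity read by fluorescent substrate signal; active means inhibition seen as loss of fluorescence signal versus DMSO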
Summary of the method: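 Cell-free recombinant MMP9 enzyme activity measured by fluorescence intensity 1 h after dosing. Primary screen in duplicate at 25 uM, actives followed in concentration series; loss of signal relative to DMSO.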

[14] = target: human Matrix Metalloproteinase-2 (MMP2), MMP2 (gene 4313) (UniProt P08253); experiment: NVS_ENZ_hMMP2: NovaScreen (NVS) Enzymatic Assay for human Matrix Metalloproteinase-2 (MMP2) (AID 2283184)
Summary of the method: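 Compounds first screened in duplicate at a single 25 uM, with actives followed up in concentration series. Recombinant human MMP2 cleaves a fluorogenic substrate; fluorescence taken at 1 h, inhibition fitted relative to DMSO.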

[15] = target: human Matrix Metalloproteinase-3 (MMP3), MMP3 (gene 4314) (UniProt P08254); experiment: NVS_ENZ_hMMP3: NovaScreen (NVS) Enzymatic Assay for human Matrix Metalloproteinase-3 (MMP3) (AID 2283185)
Summary of the method: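 Fluorescent substrate turnover by recombinant MMP3 read after 1 h, signal loss scored against DMSO. Compounds first run in duplicate at 25 uM single dose, then actives confirmed by concentration series.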

[16] = target: human Matrix Metalloproteinase-7 (MMP7), MMP7 (gene 4316) (UniProt P09237); experiment: NVS_ENZ_hMMP7: NovaScreen (NVS) Enzymatic Assay for human Matrix Metalloproteinase-7 (MMP7) (AID 2283183)
Summary of the method: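 Compounds first tested at 25 uM in duplicate, then at up to 50 uM in concentration series if active. Protease activity measured by fluorescence intensity 1 h after dosing, with fitting relative to DMSO.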

human Matrix Metalloproteinase-9 (MMP9), MMP9 (gene 4318), sequence (P14780 whole entry, looked up): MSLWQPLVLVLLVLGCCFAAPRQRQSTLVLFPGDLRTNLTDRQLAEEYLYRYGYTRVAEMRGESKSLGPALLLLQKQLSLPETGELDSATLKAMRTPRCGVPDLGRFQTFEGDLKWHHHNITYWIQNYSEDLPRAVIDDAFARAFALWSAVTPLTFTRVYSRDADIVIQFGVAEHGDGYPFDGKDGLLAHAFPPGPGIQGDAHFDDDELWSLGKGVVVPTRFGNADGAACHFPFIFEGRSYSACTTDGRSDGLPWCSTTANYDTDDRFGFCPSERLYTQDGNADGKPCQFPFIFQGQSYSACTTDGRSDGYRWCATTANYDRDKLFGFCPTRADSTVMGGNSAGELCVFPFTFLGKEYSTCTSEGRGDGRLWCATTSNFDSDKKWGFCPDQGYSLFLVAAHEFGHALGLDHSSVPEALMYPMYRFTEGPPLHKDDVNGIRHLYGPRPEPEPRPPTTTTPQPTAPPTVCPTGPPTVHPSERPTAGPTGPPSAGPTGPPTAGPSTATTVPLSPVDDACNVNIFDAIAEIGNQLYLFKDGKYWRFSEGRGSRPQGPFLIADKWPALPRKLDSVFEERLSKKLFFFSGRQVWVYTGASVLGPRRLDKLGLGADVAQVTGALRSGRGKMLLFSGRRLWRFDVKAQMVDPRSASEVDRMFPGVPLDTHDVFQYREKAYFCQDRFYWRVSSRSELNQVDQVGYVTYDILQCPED
human Mitogen- and Stress-activated Protein Kinase-1 (Msk1), RPS6KA5 (gene 9252), sequence (O75582 whole entry, looked up): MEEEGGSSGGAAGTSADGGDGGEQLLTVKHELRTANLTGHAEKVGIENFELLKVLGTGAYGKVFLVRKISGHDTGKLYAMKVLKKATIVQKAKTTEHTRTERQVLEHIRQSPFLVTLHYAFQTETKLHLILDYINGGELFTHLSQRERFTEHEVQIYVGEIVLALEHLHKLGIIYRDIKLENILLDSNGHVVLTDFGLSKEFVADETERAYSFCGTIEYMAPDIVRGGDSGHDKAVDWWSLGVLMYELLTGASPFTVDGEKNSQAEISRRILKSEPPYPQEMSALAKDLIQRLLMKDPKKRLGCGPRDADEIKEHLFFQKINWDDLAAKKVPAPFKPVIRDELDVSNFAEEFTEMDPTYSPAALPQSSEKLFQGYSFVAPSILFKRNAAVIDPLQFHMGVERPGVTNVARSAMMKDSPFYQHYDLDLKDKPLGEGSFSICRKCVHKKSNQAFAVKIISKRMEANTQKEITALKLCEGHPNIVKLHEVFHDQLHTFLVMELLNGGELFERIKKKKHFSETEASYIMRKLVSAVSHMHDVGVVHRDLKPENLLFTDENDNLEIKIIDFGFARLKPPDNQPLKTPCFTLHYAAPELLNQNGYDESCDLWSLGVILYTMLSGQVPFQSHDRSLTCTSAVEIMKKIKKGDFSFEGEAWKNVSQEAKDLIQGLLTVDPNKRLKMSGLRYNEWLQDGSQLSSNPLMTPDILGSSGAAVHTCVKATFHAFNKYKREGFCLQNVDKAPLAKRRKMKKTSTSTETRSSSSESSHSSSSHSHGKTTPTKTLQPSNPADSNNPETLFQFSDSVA
Glycogen synthase kinase-3 beta (Homo sapiens), sequence (P49841 whole entry, looked up): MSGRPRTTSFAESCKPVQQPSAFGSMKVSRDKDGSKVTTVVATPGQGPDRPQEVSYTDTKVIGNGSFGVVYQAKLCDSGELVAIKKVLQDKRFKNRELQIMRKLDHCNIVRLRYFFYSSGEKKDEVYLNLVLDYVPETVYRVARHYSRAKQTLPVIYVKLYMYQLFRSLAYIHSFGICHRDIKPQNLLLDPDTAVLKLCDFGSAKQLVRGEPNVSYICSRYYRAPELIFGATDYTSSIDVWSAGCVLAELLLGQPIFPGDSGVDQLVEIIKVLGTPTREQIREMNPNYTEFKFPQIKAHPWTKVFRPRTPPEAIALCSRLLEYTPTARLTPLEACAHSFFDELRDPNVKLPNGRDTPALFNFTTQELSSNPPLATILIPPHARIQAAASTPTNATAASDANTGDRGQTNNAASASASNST
human MAP Kinase-Activated Protein Kinase 2 (MAPKAPK2), MAPKAPK2 (gene 9261), sequence (P49137 whole entry, looked up): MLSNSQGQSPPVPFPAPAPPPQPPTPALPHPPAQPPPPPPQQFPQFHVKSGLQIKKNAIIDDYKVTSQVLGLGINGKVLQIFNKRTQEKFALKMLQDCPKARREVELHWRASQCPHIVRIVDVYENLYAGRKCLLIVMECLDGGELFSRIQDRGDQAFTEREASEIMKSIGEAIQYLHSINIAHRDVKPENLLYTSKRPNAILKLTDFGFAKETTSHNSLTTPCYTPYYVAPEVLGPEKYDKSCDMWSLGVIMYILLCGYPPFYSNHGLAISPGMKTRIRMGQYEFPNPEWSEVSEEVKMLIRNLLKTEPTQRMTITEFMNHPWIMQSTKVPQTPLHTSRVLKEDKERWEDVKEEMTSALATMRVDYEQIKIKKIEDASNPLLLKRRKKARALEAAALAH
human Phosphodiesterase 4A1 (PDE4A1), PDE4A (gene 5141), sequence (P27815 whole entry, looked up): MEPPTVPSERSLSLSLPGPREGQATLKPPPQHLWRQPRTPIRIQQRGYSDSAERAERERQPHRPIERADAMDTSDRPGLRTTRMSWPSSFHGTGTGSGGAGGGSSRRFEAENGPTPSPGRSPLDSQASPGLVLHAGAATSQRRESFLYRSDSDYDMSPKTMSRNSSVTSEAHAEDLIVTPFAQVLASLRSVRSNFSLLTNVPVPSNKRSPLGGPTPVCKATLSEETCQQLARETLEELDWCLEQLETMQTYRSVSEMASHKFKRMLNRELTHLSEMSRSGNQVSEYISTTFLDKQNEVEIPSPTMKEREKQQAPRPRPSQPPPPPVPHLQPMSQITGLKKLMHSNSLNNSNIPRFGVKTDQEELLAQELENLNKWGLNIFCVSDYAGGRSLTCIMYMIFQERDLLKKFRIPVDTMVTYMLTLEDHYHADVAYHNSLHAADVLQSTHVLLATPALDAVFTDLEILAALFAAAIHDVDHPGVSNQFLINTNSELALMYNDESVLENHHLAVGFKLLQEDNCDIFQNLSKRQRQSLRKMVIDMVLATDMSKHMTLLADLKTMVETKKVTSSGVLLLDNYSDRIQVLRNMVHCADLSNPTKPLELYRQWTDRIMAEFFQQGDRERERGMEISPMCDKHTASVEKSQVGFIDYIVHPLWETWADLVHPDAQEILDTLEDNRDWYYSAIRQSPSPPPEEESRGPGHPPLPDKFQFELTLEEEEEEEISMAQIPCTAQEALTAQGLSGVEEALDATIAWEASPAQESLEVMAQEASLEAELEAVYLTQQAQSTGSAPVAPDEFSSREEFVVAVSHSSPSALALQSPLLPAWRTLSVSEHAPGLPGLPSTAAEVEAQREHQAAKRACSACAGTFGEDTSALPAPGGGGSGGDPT
human Phosphoinositide 3-kinase alpha (PI3Ka), PIK3CA (gene 5290), sequence (P42336 whole entry, looked up): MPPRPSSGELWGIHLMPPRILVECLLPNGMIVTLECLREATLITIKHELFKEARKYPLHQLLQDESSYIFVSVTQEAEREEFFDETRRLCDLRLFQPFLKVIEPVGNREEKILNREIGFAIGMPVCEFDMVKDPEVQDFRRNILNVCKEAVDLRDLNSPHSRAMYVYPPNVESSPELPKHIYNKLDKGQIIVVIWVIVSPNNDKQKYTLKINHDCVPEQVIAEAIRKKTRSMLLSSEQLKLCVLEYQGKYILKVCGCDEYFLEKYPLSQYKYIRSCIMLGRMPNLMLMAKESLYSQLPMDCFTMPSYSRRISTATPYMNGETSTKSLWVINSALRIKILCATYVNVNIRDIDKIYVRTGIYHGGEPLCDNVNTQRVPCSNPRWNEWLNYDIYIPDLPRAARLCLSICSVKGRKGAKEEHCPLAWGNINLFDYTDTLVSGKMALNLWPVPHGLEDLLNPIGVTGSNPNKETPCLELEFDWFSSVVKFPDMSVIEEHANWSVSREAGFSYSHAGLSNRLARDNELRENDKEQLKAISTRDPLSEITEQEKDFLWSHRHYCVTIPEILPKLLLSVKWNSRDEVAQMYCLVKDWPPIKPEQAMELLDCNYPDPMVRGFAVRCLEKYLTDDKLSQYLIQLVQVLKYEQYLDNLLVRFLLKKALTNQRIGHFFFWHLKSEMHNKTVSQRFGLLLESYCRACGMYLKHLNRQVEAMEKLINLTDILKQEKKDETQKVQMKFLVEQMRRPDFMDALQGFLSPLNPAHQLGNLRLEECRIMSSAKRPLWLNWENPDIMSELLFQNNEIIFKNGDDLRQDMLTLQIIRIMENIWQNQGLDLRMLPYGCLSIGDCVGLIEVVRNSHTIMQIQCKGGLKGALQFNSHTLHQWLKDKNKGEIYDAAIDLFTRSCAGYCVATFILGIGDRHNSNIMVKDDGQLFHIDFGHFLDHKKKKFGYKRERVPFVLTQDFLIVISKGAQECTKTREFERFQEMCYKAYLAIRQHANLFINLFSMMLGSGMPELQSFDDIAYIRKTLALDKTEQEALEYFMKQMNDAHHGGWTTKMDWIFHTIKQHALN
Mitogen-activated protein kinase 3 (Homo sapiens), sequence (P27361 whole entry, looked up): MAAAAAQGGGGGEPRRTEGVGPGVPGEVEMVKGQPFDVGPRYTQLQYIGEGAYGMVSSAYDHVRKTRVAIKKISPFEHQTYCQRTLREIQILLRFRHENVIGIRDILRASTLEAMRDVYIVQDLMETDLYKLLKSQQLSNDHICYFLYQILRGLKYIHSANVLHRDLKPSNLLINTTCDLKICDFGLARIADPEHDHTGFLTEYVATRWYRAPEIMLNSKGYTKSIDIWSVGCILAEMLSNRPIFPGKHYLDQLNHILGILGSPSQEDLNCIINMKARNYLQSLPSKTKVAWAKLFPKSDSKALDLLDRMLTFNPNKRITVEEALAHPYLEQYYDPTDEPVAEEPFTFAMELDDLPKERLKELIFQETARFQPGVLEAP
human Protein Phosphatase, Mg2+/Mn2+ Dependent 1A (PPM1A), PPM1A (gene 5494), sequence (P35813 whole entry, looked up): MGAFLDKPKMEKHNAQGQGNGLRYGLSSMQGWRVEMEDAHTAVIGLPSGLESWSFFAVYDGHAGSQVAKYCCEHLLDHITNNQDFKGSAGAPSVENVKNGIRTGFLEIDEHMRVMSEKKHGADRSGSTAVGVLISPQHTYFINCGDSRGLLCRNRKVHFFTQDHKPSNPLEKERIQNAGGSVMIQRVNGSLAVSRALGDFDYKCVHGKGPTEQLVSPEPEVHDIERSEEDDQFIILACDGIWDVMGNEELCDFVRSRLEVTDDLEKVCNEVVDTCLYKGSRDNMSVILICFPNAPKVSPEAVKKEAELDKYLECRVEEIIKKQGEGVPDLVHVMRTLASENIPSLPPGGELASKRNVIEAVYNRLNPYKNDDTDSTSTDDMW

`CCCC(CCC)C(=O)O` was tested, and the outcome [1] was “inactive”, the outcome [2] was “inactive” and the outcome [3] was “inactive”. For the same compound, the outcome [4] was “inactive”, the outcome [5] was “inactive” and the outcome [6] was “inactive”. The outcome [7] was “inactive”.
In the case of `Cc1ncc([C@@H](CCCCCCc2ccc3c(n2)NCCC3)CC(=O)O)cn1`, the outcome [1] is reported as “inactive”, the outcome [8] is reported as “inactive” and the outcome [4] is reported as “inactive”. The outcome [5] was “inactive”, the outcome [9] was “inactive” and the AC50 [10] was 18.2 µM (active). For the same compound, the outcome [7] was “inactive”.
In the case of `CCCCCCCC/C=C\CCCCCCCC(=O)OC[C@@H](O)[C@H]1OC[C@H](O)[C@H]1O`, the outcome [1] is reported as “inactive”, the outcome [3] is reported as “inactive” and the outcome [4] is reported as “inactive”. The outcome [6] was “inactive”, the outcome [9] was “inactive” and the outcome [7] was “inactive”.
In the case of `Cc1nc(-c2ccccn2)ncc1C(=O)Nn1cc(C)c2cc(F)ccc21`, the outcome [11] is reported as “inactive”, the outcome [4] is reported as “inactive” and the outcome [9] is reported as “inactive”. For the same compound, the outcome [10] was “inactive” and the outcome [7] was “inactive”.
In the case of `c1ccc(C(O[C@@H]2CCCN(CCc3ccc4c(c3)OCO4)C2)c2ccccc2)cc1`, the outcome [1] is reported as “inactive”.
`OCc1c[nH]c2ccccc12` was tested, and the AC50 [10] was 40.2 µM (active) and the AC50 [7] was 19.3 µM (active).
With `C[C@@H](Oc1ccc(CNC(=O)c2cccnc2Oc2ccc3c(c2)OCO3)c(F)c1)C(=O)O` the AC50 [5] was 0.799 µM (active), the AC50 [10] was 7.95 µM (active) and the outcome [12] was “inactive”.
In the case of `S=P(N1CC1)(N1CC1)N1CC1`, the AC50 [13] is reported as 5.18 µM (active) and the outcome [10] is reported as “inactive”.
For `OC[C@H]1O[C@@](CO)(O[C@H]2O[C@H](CO)[C@@H](O)[C@H](O)[C@H]2O)[C@@H](O)[C@@H]1O`, the outcome [14] was “inactive”.
In the case of `CC(C)c1nnc2ccc(-c3ocnc3-c3cc(F)ccc3F)cn12`, the AC50 [10] is reported as 2.78 µM (active).
In the case of `c1ccc2cc3ccccc3cc2c1`, the outcome [8] is reported as “inactive”.
In the case of `OC(CCl)CCl`, the outcome [8] is reported as “inactive”.
In the case of `CCCCN1C(=O)[C@@H]([C@H](O)C2CCCCC2)NC(=O)C12CCN(Cc1ccc(Oc3ccc(C(=O)O)cc3)cc1)CC2`, the outcome [13] is reported as “inactive”.
`CC(=O)c1ccccc1` was tested, and the AC50 [14] was 26.7 µM (active).
`CCCCC(CC)C(=O)OCCOCCOCCOC(=O)C(CC)CCCC` (configuration not stated) was tested, and the outcome [8] was “inactive”.
In the case of `CCCCOC(=O)c1ccccc1`, the outcome [15] is reported as “inactive”.
In the case of `CCCCCCCCCCCCCCCCOS(=O)(=O)O`, the AC50 [10] is reported as 2.54 µM (active) and the AC50 [7] is reported as 3.42 µM (active).
`NC(=O)N1c2ccccc2C=Cc2ccccc21` was tested, and the outcome [9] was “inactive”.
`c1ccc2ncccc2c1` was tested, and the outcome [8] was “inactive”.
With `Cc1cccc(O)c1C` the AC50 [13] was 5.08 µM (active).
In the case of `Cc1ccc(S(=O)(=O)NC(=O)NN2CCCCCC2)cc1`, the outcome [16] is reported as “inactive”.

— PubChem BioAssay (EPA / NIEHS)
